Reference: the supplement of paper PMC7156485
± gives the standard deviation of the averaged measurements.

What follows are molecules tested on HCC1569 (assay: cell number relative to DMSO (% of DMSO); higher = more cells (less growth inhibition / toxicity)). Details: concentration: 10 µM; 24 h.
In short: (§1)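 Treatment: HCC1569 and TDF cells, 800 per well in 384-well plates with RPMI and 10% FBS, were given compounds at 10 µM for 24 h at 37 °C, in triplicate. Readout: after 3.7% formaldehyde fixation, cells were stained with a rabbit anti-H1.0 antibody, an AlexaFluor 647 secondary and DAPI. Reported values are H1.0 nuclear intensity or cell number as percent of the plate control, taken as the median of replicates, with positional smoothing for HCC1569.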
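Also: TDF denotes transformed human dermal fibroblasts of mesenchymal origin.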

SMILES | cell number
O=C(c1cc(O)c(O)c([N+](=O)[O-])c1)c1ccccc1F | 106
COc1cc(C(=O)OCCCN2CCCN(CCCOC(=O)c3cc(OC)c(OC)c(OC)c3)CC2)cc(OC)c1OC [Dilazep] | 107
O=C1CSc2ccccc2N1Cc1cccc(C(F)(F)F)c1 [4-[3-(trifluoromethyl)benzyl]-2H-1,4-benzothiazin-3(4H)-one] | 102
Cc1cc(C2CCCCC2)n(O)c(=O)c1.NCCO [Ciclopirox ethanolamine] | 78.7
CC1C(=O)CCC2C1(C)CCC1C2(C)CCC2(C)C3CC(C)(C)CCC3(C)CCC12C (stereo not drawn) [Friedelin] | 99.5
Cc1ccc(NC(=O)CCCCCC(=O)Nc2ccccc2N)cc1 [N~1~-(2-aminophenyl)-N~7~-(4-methylphenyl)heptanediamide] | 96.1
CCCCCCCC/C=C\CCCCCCCC(N)=O [(9Z)-9-octadecenamide] | 102
CC(=O)Oc1ccccc1C(=O)Nc1ncc([N+](=O)[O-])s1 [2-{[(5-nitro-1,3-thiazol-2-yl)amino]carbonyl}phenyl acetate] | 89.4

These molecules were tested on TDF in the same assay as above. Details: concentration: 10 µM; 24 h.
In short: as §1

SMILES | cell number
O=C(C=Cc1ccc(O)cc1)c1ccc(O)cc1O [Isoliquiritigenin] | 99.6
N[C@H](CO)C(=O)O [D-Serine] | 112
COC(=O)c1c(C)[nH]c(C)c1C(=O)c1ccccc1Cc1ccccc1 | 102
CC1=C(C(=O)O)N2C(=O)C(NC(=O)C(N)c3ccccc3)C2SC1 (stereo not drawn) [Cephalexin hydrate] | 111
CCCCCCCCC=CCCCCCCCCC(=O)O [10(Z)-Nonadecenoic acid] | 94.1
Cn1c(-c2ccc3c(c2)OCO3)cc(=O)c2ccccc21 [Graveoline] | 99.8
Cn1c(=O)c2c(nc(C=Cc3cccc(Cl)c3)n2C)n(C)c1=O [8-(3-Chlorostyryl)caffeine] | 94.1
CCC(C)n1ncn(-c2ccc(N3CCN(c4ccc(OCC5COC(Cn6cncn6)(c6ccc(Cl)cc6Cl)O5)cc4)CC3)cc2)c1=O (stereo not drawn) [Itraconazole] | 93
Nc1ccc(S(=O)(=O)Nc2ccnn2-c2ccccc2)cc1 [Sulfaphenazole] | 113
O=C([O-])Cc1ccccc1Nc1c(Cl)cccc1Cl.[Na+] [Diclofenac sodium] | 97.8
CC1COC2=C1C(=O)C(=O)c1c2ccc2c1CCCC2(C)C (stereo not drawn) [Cryptotanshinone] | 64.9
CCCCCCCCCCCCCCCC(=O)NCC(COP(=O)([O-])OCC[N+](C)(C)C)OCC (racemic) [rac-2-Ethoxy-3-hexadecanamido-1-propylphosphocholine] | 96.3
Cl.Cl.O=S(=O)(c1cccc2cnccc12)N1CCCNCC1 | 95
CCCCc1ncc(C=C(Cc2cccs2)C(=O)O)n1Cc1ccc(C(=O)O)cc1.CS(=O)(=O)O [Eprosartan mesylate] | 91.7
CN(Cc1cnc2nc(N)nc(N)c2n1)c1ccc(C(=O)NC(CCC(=O)O)C(=O)O)cc1 (single isomer, unassigned; (-)) [(-)Amethopterin] | 96.2
COc1cc(C=CC(=O)CC(=O)C=Cc2ccc(O)c(OC)c2)ccc1O [Curcumin] | 62.7
CN1CCc2cccc3c2C1Cc1ccc(O)c(O)c1-3.Cl (stereo not drawn) [Apomorphine hydrochloride hemihydrate] | 87.9
Nc1nc(Nc2ccccc2)nc2c1ncn2C1OC(CO)C(O)C1O (stereo not drawn) [2-Phenylaminoadenosine] | 100
O=C(O)C1=CC(=C(c2ccc(O)c(C(=O)O)c2)c2ccc(O)c(C(=O)O)c2)C=CC1=O [Aurintricarboxylic acid] | 113
O=C(O)CCCC=CCC1C(O)CC(O)C1C=CC(O)COc1cccc(C(F)(F)F)c1 (stereo not drawn) [Fluprostenol] | 96

SMILES | cell number
CCOC(=O)C=C(C)C=CC=C(C)C=Cc1c(C)cc(OC)c(C)c1C [Etretinate] | 97.6
Cl.O=C1CC2(CCCC2)CC(=O)N1CCCCN1CCN(c2ncccn2)CC1 [Buspirone hydrochloride] | 96.8
CN(C)CCCn1cc(C2=C(c3c[nH]c4ccccc34)C(=O)NC2=O)c2ccccc21 | 79.5
CC1=C(C)C(=O)C(C(CCCCCC(=O)O)c2ccccc2)=C(C)C1=O (stereo not drawn) [Seratrodast] | 104
Nc1nc2ccc(Cl)cc2n2c(-c3ccccc3)nnc12 [8-chloro-1-phenyl[1,2,4]triazolo[4,3-a]quinoxalin-4-ylamine] | 102
COC1C(OC(=O)C=CC=CC=CC=CC(=O)O)CCC2(CO2)C1C1(C)OC1CC=C(C)C (stereo not drawn) [Fumagillin] | 98.7 ± 8.4
CN(C)CCC=C1c2ccccc2CCc2ccccc21.Cl [Amitriptyline.HCl] | 89.4
O=C(Cc1ccc(Cl)c(Cl)c1)OCCN1CCCC1.O=C(O)C(=O)O [AC 915 oxalate] | 105
O=C1NC(C(=O)O)CS1 (stereo not drawn) [Procysteine] | 110
O=C([O-])c1cc2cc(Cc3cccnc3)ccc2o1.[Na+] [Furegrelate sodium] | 102
CCCCOC(=O)NC(=O)C1c2ccccc2Oc2ccccc21 [butyl 9H-xanthen-9-ylcarbonylcarbamate] | 106
CCCCc1c(-c2ccc(OC)cc2)[nH]c2nccnc12 [Aloisine, RP106] | 97.5
O=C(c1cc(O)c(O)c([N+](=O)[O-])c1)c1ccccc1F | 106
COc1cc(C(=O)OCCCN2CCCN(CCCOC(=O)c3cc(OC)c(OC)c(OC)c3)CC2)cc(OC)c1OC [Dilazep] | 93.1
O=C1CSc2ccccc2N1Cc1cccc(C(F)(F)F)c1 [4-[3-(trifluoromethyl)benzyl]-2H-1,4-benzothiazin-3(4H)-one] | 106
Cc1cc(C2CCCCC2)n(O)c(=O)c1.NCCO [Ciclopirox ethanolamine] | 58.8
CC1C(=O)CCC2C1(C)CCC1C2(C)CCC2(C)C3CC(C)(C)CCC3(C)CCC12C (stereo not drawn) [Friedelin] | 102
Cc1ccc(NC(=O)CCCCCC(=O)Nc2ccccc2N)cc1 [N~1~-(2-aminophenyl)-N~7~-(4-methylphenyl)heptanediamide] | 70.6
CCCCCCCC/C=C\CCCCCCCC(N)=O [(9Z)-9-octadecenamide] | 102
CC(=O)Oc1ccccc1C(=O)Nc1ncc([N+](=O)[O-])s1 [2-{[(5-nitro-1,3-thiazol-2-yl)amino]carbonyl}phenyl acetate] | 95.5
